Inconclusive results are not listed. Entries that show only a call come without a potency. Activity calls are given as the source filed them. The call rests on the fitted dose curve; in most records, active means well fitted activation curve with a large enough effect; inconclusive means small, poorly fitted or top-dose-only effect; inactive means flat fitted curve, though single readings scatter.

Cellular tumor antigen p53 (Homo sapiens), sequence (P04637 whole entry, looked up): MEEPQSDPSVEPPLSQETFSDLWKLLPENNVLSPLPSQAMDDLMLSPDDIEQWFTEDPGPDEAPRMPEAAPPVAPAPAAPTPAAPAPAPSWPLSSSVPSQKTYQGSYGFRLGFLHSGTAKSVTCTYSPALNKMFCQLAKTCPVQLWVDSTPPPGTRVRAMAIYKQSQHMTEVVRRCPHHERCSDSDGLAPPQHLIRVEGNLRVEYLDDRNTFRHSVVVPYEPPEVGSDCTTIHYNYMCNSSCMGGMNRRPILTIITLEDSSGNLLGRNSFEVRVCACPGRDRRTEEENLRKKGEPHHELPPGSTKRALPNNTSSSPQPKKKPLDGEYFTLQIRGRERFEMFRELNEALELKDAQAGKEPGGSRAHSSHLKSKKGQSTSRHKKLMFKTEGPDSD

This experiment addresses Cellular tumor antigen p53 (Homo sapiens) (UniProt P04637). Description: Primary qHTS for small molecule compounds that upregulate eGFP-tagged delta133p53alpha (in C-terminal) cells. (AID 2060324). Conditions: NCI-H358 delta133p53alpha-eGFP (C-terminal tag), GFP fluorescence imaging, 24 h; series mostly up to 57.5 µM. From the text: Assay Development and Screening Technology
National Center for Advancing Translational Sciences (NCATS),
National Institute of Health (NIH), Rockville, Maryland
Cellular senescence (CS) is one of the hallmarks of aging and age-related diseases. Senescent cells are characterized by an irreversible growth arrest, an increase in senescence-associated beta-galactosidase (SA-beta-gal) activity and p16INK4a expression, an activation of the DNA damage response pathways, and the emergence of a senescence-associated secretory phenotype (SASP).
Delta133p53alpha, a human/primate-specific p53 protein isoform, delays or inhibits the induction of CS and SASP in various types of human cells, including progeria-derived fibroblasts, primary normal astrocytes, and CD8+ T lymphocytes. Induction of delta133p53alpha with small molecule compounds may provide therapeutic opportunities for inhibition of senescence/SASP-associated pathologies in progeria syndromes, astrocyte-mediated neuroprotection in neurodegenerative diseases, and possibly prevention and treatment of a wider range of senescence- and aging-associated diseases.
Here we report the development and validation of a cell-based quantitative high throughput screening (qHTS) assay in 1,536-well format. This qHTS assay uses the NCI-H358 cell line with doxycycline-inducible expression of enhanced green fluorescent protein (eGFP)-tagged delta133p53alpha, which allows efficient and highly quantitative measurement of the protein levels.
PROTOCOL TABLE (as described by Inglese J, Shamu CE and Guy RK. 2007)
SEQUENCE No. (e.g., 1, 2, 3, etc.); […] (e.g., Cells, Incubation, Reagent, etc.); VALUE; DESCRIPTION.
1; Cells; 4uL; 800 doxycycline treated cells / well in doxycycline-free media, 1536-well black, clear-bottom low base Aurora microplates.
2; Compounds; 23 nL; Kalypsis pin tool (Wako) equipped with 1536-well pin heads, 5-azacytidine positive control.
3; Incubation; 24 hr; 37C, 5% CO2; 95% relative humidity.
4; Aspiration; 1x; BioTek EL406 washer dispenser (Agilent).
5; Fixing; 3.5% paraformaldehyde, BioTek EL406 washer dispenser (Agilent).
6; Washing; 1x PBS; BioTek EL406 washer dispenser (Agilent).
7; Nuclei staining; 1:1000 dilution of Hoechst 33342 (Thermofisher), BioTek EL406 washer dispenser (Agilent).
8; Incubation; 20 min; in the dark at room temperature.
9; Washing; 2x, 1x PBS (ThermoFisher), BioTek EL406 washer dispenser (Agilent).
10; Reagent; 10 uL; 1x PBS per well, sealed with clear adhesive tape.
11; Detection; Fluorescence, Acumen eX3 laser scanning cytometer (STP Labtech), GFP filters […].
NOTES (numbers refer to sequence numbers above).
1. NCI-H358 cells expressing eGFP-tagged delta133p53alpha were grown in T75 culture flasks and treated with doxycycline for 24h, at 10 ng/ml for eGFP-D133p53a cells (N-terminal cell) and 100 ng/ml for D133p53a-eGFP cells (C-terminal cells). Cells were trypsinized, counted using a Counted 3 Automated Cell Counter (Thermo Fisher), and diluted to a concentration of 200,000 cells/ml. A Multidrop Combi Reagent Dispenser (ThermoFisher) was used to dispense 800 cells/well in […] of doxycycline-free media, into 1536-well black/clear bottom low base plates (AuroraMicroplates).
2. After plating cells, 23 nl of compound library, DMSO vehicle control or positive control (5-azacytidine) were transferred by Pin Tool (Wako). The plate map layout was the same for each plate: (column 1) non-doxycycline treated cells + DMSO vehicle control; (column 2) doxycycline treated cells + DMSO vehicle control baseline; (column 3) doxycycline treated cells + positive control 57.5 uM final concentration 5-azacytidine; (column 4) doxycycline treated cells + serial dilution of 5-azacytidine, 16-point 1:2 titration spanning 1.8 nM to […] final concentration; (columns 5-48) doxycycline treated cells + titration of library compounds.
3. Cells were incubated at 37 °C, 5 % CO2, 95% RH with breathable metal lid for 24h.
4-10. […] […]
Regarding `[N-]=[N+]=Nc1ccc(C(=O)CSC[C@H](NC(=O)CC[C@H](N)C(=O)O)C(=O)NCC(=O)O)cc1`, the Potency result was “inactive”.
The value for `CCCCCC(O)CCCC(=O)O` (stereo not given) was “inactive”.
For the molecule `CCOC(=O)c1cnc2c(cnn2CC)c1NN=C(C)C`, the Potency entry was “inactive”.
Turning to `C[C@](Cc1ccc(O)c(O)c1)(NN)C(=O)O`, the Potency entry was “inactive”.
As to `NCCCC(=O)O`, the Potency entry was “inactive”.
With `C[C@]12CCC(=O)C=C1CC[C@@H]1[C@@H]2CC[C@@]2(C)[C@H]1CC[C@]2(O)C(=O)CO`, the Potency entry is “inactive”.
Consider `CCN(CC)CCNC(=O)c1ccc(NC(C)=O)cc1`, for which the Potency entry was “inactive”.
Take `COC(=O)C1=CO[C@@H](O)[C@@H]2C(CO)=CC[C@H]12`: the Potency result was “inactive”.
`CSc1ccc(C(=O)c2[nH]c(=O)[nH]c2C)cc1`: the Potency entry is “inactive”.
As to `COC1(C2=NCCN2)COc2ccccc2O1` (stereo not given), the Potency result was “inactive”.
With `N#Cc1cc2nc(O)c(O)nc2cc1[N+](=O)[O-]`, the Potency entry is “inactive”.
`COc1ccccc1OCC(O)CN1CCN(CC(=O)Nc2c(C)cccc2C)CC1` (stereo not given): the Potency entry is “inactive”.
In the case of `S=C(S)OC1CC2CC1C1CCCC21` (stereo not given), the Potency entry is “inactive”.
For the molecule `CN(C)CCOC(C)(c1ccccc1)c1ccccn1` (stereo not given), the Potency result was “inactive”.
Consider `COc1ccc2[nH]cc(CCNC(C)=O)c2c1`, for which the Potency result was “inactive”.
Under `Cn1cc(C(F)(F)F)nc1-c1ccc(OCC(O)CNCCOc2ccc(O)c(C(N)=O)c2)cc1` (stereo not given) stands “inactive”.
For `CN(C)C(=O)[C@H](O)[C@H](Cc1ccccc1)NC(=O)c1cc2cc(Cl)ccc2[nH]1`, the Potency entry is “inactive”.
Under `C=CCN1CCc2c(cc(O)c(O)c2Cl)C(c2ccccc2)C1` (stereo not given) stands “inactive”.
Consider `Oc1ccc(-c2nc(-c3ccc(F)cc3)c(-c3ccncc3)[nH]2)cc1`, for which the Potency entry is “inactive”.
Regarding `CCCCCCCCCCCCCCCCCCN(CCCCCCCCCCCCCCCCCC)CCCN(CCO)CCO`, the Potency result was “inactive”.
The value for `CCCC(CCC)C(=O)OC1CC2CCC(C1)[N+]2(C)C` (stereo not given) was “inactive”; that for `CC(C)C[C@H](NC(=O)[C@H](O)[C@H](N)Cc1ccccc1)C(=O)O` was “inactive”; that for `NC(=O)c1cn(Cc2c(F)cccc2F)nn1` was “inactive”.
For the molecule `CC1C(=O)N(C)C(=O)c2nc[nH]c21` (stereo not given), the Potency result is “inactive”.
As for `N#C/C(=C\c1ccc(O)c(O)c1)C(=O)c1ccc(O)c(O)c1`, the Potency entry was “inactive”.
Regarding `CCCNCC(O)COc1ccccc1C(=O)CCc1ccccc1` (stereo not given), the Potency result is “inactive”.
For `CNc1ncnc2c1ncn2[C@H]1C[C@H](OP(=O)(O)O)[C@@H](COP(=O)(O)O)O1`, the Potency result was “inactive”.
As for `c1ccc([C@H]2CN3CCSC3=N2)cc1`, the Potency result is “inactive”.
Take `O=C(O)c1ccccc1Nc1ccccc1`: the Potency entry was “inactive”.
Consider `OC[C@H]1O[C@@H](n2cnc3c(NC4CCCCC4)ncnc32)[C@H](O)[C@@H]1O`, for which the Potency result is “inactive”.
Consider `CC1(C)C(=O)N(CCN2CCC(C(=O)c3ccc(F)cc3)CC2)c2ccccc21`, for which the Potency result is “inactive”.
Turning to `C=C(C)C1CC=C(C(=O)O)CC1` (stereo not given), the Potency result was “inactive”.
On to `C=C1C[C@@]23CC[C@H]4[C@@](C)(CCC[C@@]4(C)C(=O)O)[C@@H]2CC[C@]1(O)C3`, for which the Potency result is “inactive”.
Under `CC(C)NCC(O)COc1ccc(CCOCC2CC2)cc1` (stereo not given) stands “inactive”.
Under `OC(CN1CCC(Cc2ccc(F)cc2)CC1)c1ccc(Cl)cc1` (stereo not given) stands “inactive”.
With `COc1ccc2cc([C@H](C)C(=O)O)ccc2c1`, the Potency result is “inactive”.
As for `Brc1cc2c(cc1[C@H]1Nc3ccccc3[C@H]3C=CC[C@H]31)OCO2`, the Potency result was “inactive”.
The value for `CC(C)(Sc1ccc(CCN(CCCCC2CCCCC2)C(=O)NC2CCCCC2)cc1)C(=O)O` was “inactive”.
Under `CCCn1c(=O)c2[nH]c(C3CCCC3)nc2n(CCC)c1=O` stands “inactive”; under `c1ccc(C(NCc2cccnc2)(c2ccccc2)c2ccccc2)cc1`, “inactive”.

These data come from PubChem BioAssay (NCATS).
